Assay outcomes deposited in PubChem by National Center for Advancing Translational Sciences (NCATS).
This is a sample that favours compounds with a hit; in the whole collection about 21% have one here.
SARS PLpro yeast: blocks SARS-CoV papain-like protease in a yeast assay; S. cerevisiae expressing SARS-CoV PLpro, growth rescue; Potency, µM (top dose mostly 32.9 µM), most hits filed as activators; actives 0.19% (n = 330,000); AID 485353; calls by dose curve; further: nearly all actives have a fitted effect of over 55% in size
NS1 function inh: inhibitors of influenza NS1 protein function; Potency, µM (series often up to 46.1 µM); actives 0.4% (n = 270,000); calls by dose curve; further: actives are rising curves; nearly all actives have a fitted effect of over 50% in size
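S. cerevisiae expressing influenza A NS1, grown in glucose, washed, then diluted 1:100 into pH 6.0 -URA galactose medium with 23 nl compound. Growth recovery read as OD600; NS1-free strain serves as control.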
Pf growth 48h: inhibits P. falciparum growth in the first generation, 48 h; P. falciparum luciferase growth in erythrocytes, 48 h; AID 504832; Potency, µM (highest dose often 28.7 µM), most hits filed as inhibitors; actives 5.9% (n = 310,000)
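Firefly luciferase activity from engineered P. falciparum reports growth; inhibitors lower the luminescent signal. Cultures contained 2% hematocrit erythrocytes at 0.1% final parasitemia.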
Pf growth 96h: inhibits malaria parasite growth, 96 h; P. falciparum luciferase reporter growth, 96 h; Potency, µM (titrated, usually from 28.7 µM), usual class: inhibitors; actives 6.9% (n = 320,000)
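Two parasite generations (96 h, 37 C, 5% CO2) of compound exposure in infected erythrocytes (0.05% parasitemia, 2% hematocrit). Luciferase-reporter P. falciparum; decreased luminescence indicates inhibited growth, aimed at apicoplast-acting delayed death.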
Cycloheximide cs: counter-screen hit for Shiga toxin inhibitors, cycloheximide; cell reporter, cycloheximide protein synthesis inhibition counterscreen; max response, %; actives 12% (n = 300,000); AID 2314; in the data active means max response mostly above about 13%, no sharp cut-off; inactive means mostly below about 14%; further: read at 38.3 µM for the half of the compounds with a filed dose
Shiga inhibitor: Shiga toxin inhibition | Vero cells, Shiga toxin protein synthesis inhibition reporter | inhibition, % at 38.7 µM | actives 9.2% (n = 290,000) | AID 2315; in the data active means inhibition mostly above about 28%, no sharp cut-off; inactive means mostly below about 43%
Hits are given with their value; n = inactive; u = inconclusive; x = not tested or not shown; [ ] = another dose, or the depositor's remark. Unless noted, the call rests on the fitted dose curve; in most records, active means well fitted inhibition curve with a large enough effect; inconclusive means small, poorly fitted or top-dose-only effect, or another doubt; inactive means no such curve, though single readings can be large or run the other way.

SMILES	SARS PLpro yeast	NS1 function inh	Pf growth 48h	Pf growth 96h	Cycloheximide cs	Shiga inhibitor
CCn1nc(NC(=O)c2ccco2)c2cc3cc(C)ccc3nc21	n	n	n	n	9.8	n
CCN(CCn1cccn1)C(=O)c1ccc(OC2CCN(C(=O)COC)CC2)cc1	n	n	n	u	21	n
Cc1[nH]c2ccccc2c1/C=N/NC(=O)c1ccc(N)cc1	n	n	n	n	n	n
CCC(C)NC(=O)COCc1cc(-c2ccc3c(c2)OCO3)on1 (centres undefined)	n	n	n[0.00184 µM]	n	n	n
Oc1cc(O)cc(/C=C/c2ccc(O)cc2O)c1	n	x	n	n	x	x
COc1ccccc1NS(=O)(=O)c1cccc(C(=O)N/N=C/c2ccc3c(c2)OCCO3)c1	n	n	n	n	28	53
CCOc1ccccc1OCCCC(=O)N1CCN(S(=O)(=O)c2ccc(C)cc2C)CC1	n	x	u	10.4µM	x	x
c1ccc(C(c2ccccc2)N2CCN(c3nc4ccccc4n4cnnc34)CC2)cc1	n	n	1.9µM	1.7µM	n	n
CC(=O)C1=C(C)Nc2ncnn2C1c1ccc(Cl)cc1Cl (centres undefined)	n	u	u	n	n	n
CCOC(=O)NC(=S)Nc1ccc(C(C)(C)C)cc1Br	n	n	u	u	22	n
COC(=O)C(C(=O)Nc1nc2ccccc2s1)C1CCCC1 (centres undefined)	n	n	n	n	n	n
CCn1cc(C(=O)NCCCN2CC(C)CC(C)C2)c(=O)c2cc(S(=O)(=O)N(C)C3CCCCC3)ccc21 (centres undefined)	n	n	u	n	n	n
Nc1c(-c2ccc(Cl)cc2)cnn1-c1ccccc1	n	n	n[0.00184 µM]	n	37	114
Cc1ccc(NC(=O)NCc2ccc3c(c2)OCO3)cc1	n	n	x	n	15.6	n
O=C(COC(=O)c1ccco1)Nc1nc2ccccc2s1	n	n	n	n	21.5	n
Cc1cc(C(=O)CSc2n[nH]c(N)n2)c(C)n1-c1cc(F)ccc1F	n	n	n	n[5.75 µM]	28.9	97.7
COc1ccccc1CNC(=O)CCCN1C(=O)COc2ccc(C)cc21	n	n	n	9.28µM	n	n
O=C(Nc1cnccn1)Nc1ccc(Cl)cc1Cl	n	x	n	n	28.6	75.6
COc1cc(SC)ccc1C(=O)OCC(=O)NC1CCCC1	n	n	n	n	54	113
COc1ccc(/C=C2\Cc3ccccc3C2=O)cc1OC	n	n	n	n	27.7	75.0
COc1ccc(C(=O)n2cnnc2N)cc1	n	n	n	n	n	n
CC(C)CCNC(=O)CN1N=C(c2ccc(Cl)cc2)CCC1=O	n	n	n	n	n	n
NS(=O)(=O)c1ccc(CCNC(=O)c2ccc([N+](=O)[O-])s2)cc1	n	n	u	u	n	n
CCc1cccc(NC(=O)CSc2nnc(Cc3ccc(OC)cc3)c(=O)[nH]2)c1	n	x	n	u	x	x
CC(=O)c1cccc(OCC(=O)N2CCN(c3ccc(C(F)(F)F)cn3)CC2)c1	n	x	n	7.4µM	n	n
SMILES	SARS PLpro yeast	NS1 function inh	Pf growth 48h	Pf growth 96h	Cycloheximide cs	Shiga inhibitor
O=C(O)CSc1nnc(COc2ccc(Br)cc2)n1-c1ccccc1	n	u	n	u	n	x
N/C(=N\OS(=O)(=O)c1ccc(Cl)cc1)c1cccnc1	n	n	n	u	n	n
CCN(CC)CCCNC(=S)N1CCN(c2nc3ccccc3n2CC)CC1	n	n	u	n	n	n
Cc1cc(C)cc(NC(=O)c2cccnc2)c1	n	n	n	n	n	n
Cc1cccc(NC(=O)c2cccc(C(=O)Nc3cccc(C)n3)c2)n1	n	n	n	n	n	n
CCc1cccc(C)c1N1C(=O)CC(C)(C)CC1=O	n	n	n	n	n	n
CC(=O)c1cn(CCCOc2ccccc2)c2ccccc12	n	n	u	n	21	n
O=C(NCc1ccc2c(c1)OCO2)C1CCN(c2ccc(S(=O)(=O)N3CCCC3)cc2)CC1	n	n	10.4µM	n	n	n
CN(C(=O)CN1CCN(c2ccccc2F)CC1)C1CCCc2ccccc21 (centres undefined)	n	n	n	n	n	n
CCCNC(=O)C1(CC2CC(c3ccccc3)=NO2)CCN(C(=O)C2CCCC2)CC1 (centres undefined)	n	x	13µM	15µM	x	x
Cc1cccc(NC(=O)Nc2ccc(Cl)cc2)n1	n	n	n	n	22	39
CCC/C(C#Cc1ccsc1)=C1/c2ccccc2C(=O)N1c1ccccc1	n	x	x	x	x	x
O=C(CCCn1cncn1)N1CCCC(N2CCN(c3ccccc3F)CC2)C1 (centres undefined)	u	n	n	n	n	n
NC(=O)C1CCN(C(=O)c2ccc3ccccc3c2)CC1	n	n	n	n	17	33
O=C(NCc1ccc2c(c1)OCO2)C1CCN(S(=O)(=O)N2CCOCC2)CC1	n	n	n	3.7µM	n	n
CC(=O)N1CCc2c(sc(NC(=O)c3ccc([N+](=O)[O-])o3)c2C#N)C1	n	n	n	u	n	82
CCCCCC(=O)OC(CN1CCCCC1)CN1CCCC1=O (centres undefined)	n	u	n	10.4µM	n	n
Cc1ccc(NC(=O)CSCC(=O)N2CCCc3ccccc32)cc1	n	x	n	n	x	x
COc1cc(-c2nnc3sc(C4CCCCC4)nn23)cc(OC)c1OC	n	n	8.3µM	5.2µM	n	n
CCN(C(=O)c1ccc(C)c(Br)c1)c1ccccc1	n	x	n[5.75 µM]	n	n	n
CCC(C)(C)n1nnnc1CN1CCC(NC(=O)c2ccccc2C)CC1	n	n	n	n	n	n
Cc1oc2cc(O)cc(O)c2c(=O)c1-c1ccc2c(c1)OCCCO2	n	n	n	x	34	116
CN(Cc1c(F)cccc1Cl)C(=O)c1ccc(NC(=O)CC2SC(N3CCCC3)=NC2=O)cc1 (centres undefined)	n	x	10.4µM	u	x	x
N#CCCn1nc(-c2ccc(Cl)cc2)cc1Nc1ccccc1NC(=O)C(F)(F)F	n	n	n	12µM	n	n
O=C1CCCN2N=C(SCC(=O)Nc3ccc(Cl)cc3)SC2=N1	n	n	n	10µM	n	n
Cn1c(CN2CCCCC2)nc2cc(NC(=O)c3ccccc3)ccc21	n	n	u	x	36.2	50.6
CN1CCCN(S(=O)(=O)c2ccc(O)c(C(=O)O)c2)CC1	n	n	n	n	n	n
CCC(CC)C(=O)Nc1nnc(S(=O)(=O)N2CCCc3ccccc32)s1	n	n	n	14.7µM	n	n
CN(Cc1ccc(-n2cccn2)cc1)Cc1nc(-c2cnccn2)no1	n	n	n	n	n	n
